# In all, about 5,500 compounds went through this assay and about 2,000 (36%) were called active. Not shown: some 18% with an inconclusive outcome. Some of the results follow. A number with no mark means an inactive call. Rule as the data show it: active = normalized growth mostly below about 0.91 (no sharp cut-off); inconclusive = no clear call, values can overlap the other calls; inactive = mostly above about 0.92.
# Experiment: chemical genetic growth profiling, strain panel (AID 1159580);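 also: tested at 20 µM; growth read once vehicle control cultures reached saturation at 30 °C; 1 = growth at the plate median or of vehicle wells; lower values mean less growth of the strain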
# Settings: growth OD
structure (smiles),measurement,setting,value
COc1cc2c(cc1OC)CC(=O)OC2,normalized growth,"S. cerevisiae deletion strains, locus YAL013W, strain DEP1, active compounds read low",0.985
same,normalized growth,"S. cerevisiae deletion strains, locus YBR229C, strain ROT2, active compounds read low",0.984
same,normalized growth,"S. cerevisiae deletion strains, locus YCL061C, strain MRC1, active compounds read low",1
same,normalized growth,"S. cerevisiae deletion strains, locus YDL101C, strain DUN1, active compounds read low",0.984
same,normalized growth,"S. cerevisiae deletion strains, locus YDR150W, strain NUM1, active compounds read low",0.966
same,normalized growth,"S. cerevisiae deletion strains, locus YEL061C, strain CIN8, active compounds read low",1
same,normalized growth,"S. cerevisiae deletion strains, locus YGR078C, strain PAC10, active compounds read low",1.01
same,normalized growth,"S. cerevisiae deletion strains, locus YHR030C, strain SLT2, active compounds read low",1.06
same,normalized growth,"S. cerevisiae deletion strains, locus YHR087W, strain rtc3, active compounds read low",0.997
same,normalized growth,"S. cerevisiae deletion strains, locus YJR043C, strain POL32, active compounds read low",0.993
same,normalized growth,"S. cerevisiae deletion strains, locus YJR075W, strain HOC1, active compounds read low",0.995
same,normalized growth,"S. cerevisiae deletion strains, locus YKL190W, strain CNB1, active compounds read low",1
same,normalized growth,"S. cerevisiae deletion strains, locus YLR039C, strain RIC1, active compounds read low",1.23 [resistant] (active)
same,normalized growth,"S. cerevisiae deletion strains, locus YLR058C, strain SHM2 (second series), active compounds read low",0.994
same,normalized growth,"S. cerevisiae deletion strains, locus YLR085C, strain ARP6, active compounds read low",1.03
same,normalized growth,"S. cerevisiae deletion strains, locus YLR262C, strain YPT6, active compounds read low",1.16
same,normalized growth,"S. cerevisiae deletion strains, locus YML094W, strain GIM5, active compounds read low",0.999
same,normalized growth,"S. cerevisiae deletion strains, locus YMR219W, strain ESC1, active compounds read low",0.971
same,normalized growth,"S. cerevisiae deletion strains, locus YMR263W, strain SAP30, active compounds read low",0.994
same,normalized growth,"S. cerevisiae deletion strains, locus YNL128W, strain TEP1, active compounds read low",1
same,normalized growth,"S. cerevisiae deletion strains, locus YNL153C, strain GIM3, active compounds read low",1.03
same,normalized growth,"S. cerevisiae deletion strains, locus YNL298W, strain CLA4 (second series), active compounds read low",1.04
same,normalized growth,"S. cerevisiae deletion strains, locus YNL322C, strain KRE1, active compounds read low",0.979
same,normalized growth,"S. cerevisiae deletion strains, locus YNR030W, strain Alg12, active compounds read low",1.02
same,normalized growth,"S. cerevisiae deletion strains, locus YPL055C, strain LGE1, active compounds read low",0.935
same,normalized growth,"S. cerevisiae deletion strains, locus YPL241C, strain CIN2, active compounds read low",1
same,normalized growth,"S. cerevisiae deletion strains, locus YPR135W, strain CTF4, active compounds read low",1.04
same,normalized growth,"S. cerevisiae strains, strain wild type, active compounds read low",1.01
